“And” between values parts separate entries of the source, which are not always exact repeats. Equal values may be shown once. The whole screen tested about 5,500 compounds, of which about 2,000 (36%) were called active. Roughly 18% stayed inconclusive and do not appear here. Rule as the data show it: active = normalized growth mostly below about 0.91 (no sharp cut-off); inconclusive = no clear call, values can overlap the other calls; inactive = mostly above about 0.92. The list shows a part of the results.
Assay: chemical genetic growth profiling, strain panel (AID 1159580);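 also: tested at 20 µM; growth read once vehicle control cultures reached saturation at 30 °C; 1 = growth at the plate median or of vehicle wells; lower values mean less growth of the strain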
Conditions: S. cerevisiae deletion strains, growth OD

Measured: normalized growth

CCCCCCCCCCCCC[N+](C)(C)Cc1ccccc1
active: locus YAL013W, strain DEP1, stronger effect = lower value 0.0555 | locus YAL021C, strain ccr4, stronger effect = lower value 0.0637 | locus YAL026C, strain drs2, stronger effect = lower value 0.0609 | locus YAL030W, strain snc1, stronger effect = lower value 0.0556 | locus YBL061C, strain skt5, stronger effect = lower value 0.0585 | locus YBR009C, strain hhf1, stronger effect = lower value 0.0639 | locus YBR021W, strain FUR4, stronger effect = lower value 0.0876 | locus YBR023C, strain chs3, stronger effect = lower value 0.0617 | locus YBR171W, strain sec66, stronger effect = lower value 0.0746 | locus YBR229C, strain ROT2, stronger effect = lower value 0.0463 | locus YBR231C, strain swc5, stronger effect = lower value 0.0605 | locus YBR279W, strain paf1, stronger effect = lower value 0.0571 | locus YCL011C, strain gbp2, stronger effect = lower value 0.0555 | locus YCL016C, strain dcc1, stronger effect = lower value 0.0666 | locus YCL029C, strain bik1, stronger effect = lower value 0.0604 | locus YCL069W, strain vba3, stronger effect = lower value 0.0638 | locus YCR088W, strain abp1, stronger effect = lower value 0.059 | locus YDL005C, strain med2, stronger effect = lower value 0.073 | locus YDL035C, strain GPR1, stronger effect = lower value 0.0501 | locus YDL040C, strain nat1, stronger effect = lower value 0.0568 | locus YDL074C, strain BRE1, stronger effect = lower value 0.078 | locus YDL101C, strain DUN1, stronger effect = lower value 0.0549 | locus YDL134C, strain PPH21, stronger effect = lower value 0.0476 | locus YDL185W, strain tfp1, stronger effect = lower value 0.0592 | locus YDL192W, strain arf1, stronger effect = lower value 0.0605 | locus YDR001C, strain nth1, stronger effect = lower value 0.0567 | locus YDR069C, strain doa4, stronger effect = lower value 0.0672 | locus YDR101C, strain arx1, stronger effect = lower value 0.0615 | locus YDR137W, strain rgp1, stronger effect = lower value 0.12 | locus YDR159W, strain sac3, stronger effect = lower value 0.0884 | locus YDR162C, strain NBP2, stronger effect = lower value 0.0468 | locus YDR195W, strain ref2 0.118 | locus YDR297W, strain sur2, stronger effect = lower value 0.0581 | locus YDR318W, strain mcm21, stronger effect = lower value 0.063 | locus YDR334W, strain swr1, stronger effect = lower value 0.0601 | locus YDR335W, strain msn5, stronger effect = lower value 0.0563 | locus YDR388W, stronger effect = lower value 0.0567 | locus YDR392W, strain spt3, stronger effect = lower value 0.0701 | locus YDR502C, strain sam2, stronger effect = lower value 0.0651 | locus YEL003W, strain gim4, stronger effect = lower value 0.0517 | locus YEL037C, strain rad23, stronger effect = lower value 0.0542 | locus YEL061C, strain CIN8 (second series), stronger effect = lower value 0.0587 | locus YEL061C, strain CIN8, stronger effect = lower value 0.0483 | locus YER015W, strain faa2, stronger effect = lower value 0.0622 | locus YER016W, strain bim1, stronger effect = lower value 0.063 | locus YER110C, stronger effect = lower value 0.0733 | locus YER111C, strain swi4, stronger effect = lower value 0.0674 | locus YER155C, strain BEM2 (second series), stronger effect = lower value 0.0862 | locus YER155C, strain BEM2, stronger effect = lower value 0.0618 | locus YER167W, strain BCK2, stronger effect = lower value 0.0502 | locus YFR010W, strain ubp6, stronger effect = lower value 0.0662 | locus YGL078C, strain dbp3, stronger effect = lower value 0.0681 | locus YGL086W, strain mad1, stronger effect = lower value 0.0582 | locus YGL167C, strain pmr1, stronger effect = lower value 0.0698 | locus YGL173C, strain kem1, stronger effect = lower value 0.0657 | locus YGL227W, strain vid30, stronger effect = lower value 0.0603 | locus YGL240W, strain doc1, stronger effect = lower value 0.0764 | locus YGL248W, strain PDE1, stronger effect = lower value 0.0462 | locus YGL253W, strain hxk2, stronger effect = lower value 0.0524 | locus YGR078C, strain PAC10, stronger effect = lower value 0.0524 | locus YGR135W, strain pre9, stronger effect = lower value 0.0647 | locus YGR229C, strain SMI1, stronger effect = lower value 0.0592 | locus YGR252W, strain gcn5, stronger effect = lower value 0.206 | locus YHR013C, strain ard1, stronger effect = lower value 0.102 | locus YHR027C, strain rpn1, stronger effect = lower value 0.0626 | locus YHR030C, strain SLT2, stronger effect = lower value 0.0492 and 0.104 | locus YHR079C, strain IRE1 (second series), stronger effect = lower value 0.0567 | locus YHR079C, strain IRE1, stronger effect = lower value 0.111 | locus YHR094C, strain hxt1, stronger effect = lower value 0.058 | locus YHR129C, strain ARP1, stronger effect = lower value 0.0544 | locus YHR142W, strain chs7, stronger effect = lower value 0.0737 | locus YHR200W, strain rpn10, stronger effect = lower value 0.0601 | locus YIL066C, strain RNR3, stronger effect = lower value 0.0508 | locus YIL073C, strain SPO22, stronger effect = lower value 0.129 | locus YIL125W, strain kgd1, stronger effect = lower value 0.0665 | locus YIR030C, strain dcg1, stronger effect = lower value 0.0594 | locus YJL092W, strain hpr5, stronger effect = lower value 0.0601 | locus YJL095W, strain BCK1 (second series), stronger effect = lower value 0.0575 | locus YJL095W, strain BCK1, stronger effect = lower value 0.0546 and 0.0934 | locus YJL115W, strain asf1, stronger effect = lower value 0.0698 | locus YJL129C, strain trk1, stronger effect = lower value 0.0815 | locus YJL134W, strain LCB3, stronger effect = lower value 0.0471 | locus YJL154C, strain vps35, stronger effect = lower value 0.0584 | locus YJL164C, strain tpk1, stronger effect = lower value 0.0596 | locus YJL166W, strain qcr8, stronger effect = lower value 0.0642 | locus YJL168C, strain set2, stronger effect = lower value 0.0571 | locus YJL187C, strain SWE1 (second series), stronger effect = lower value 0.0466 | locus YJR043C, strain POL32, stronger effect = lower value 0.0593 | locus YJR066W, strain TOR1, stronger effect = lower value -0.000757

Reference: PubChem BioAssay AID1159580 (chemical genetic matrix, 2015)
